Compounds without any hit were thinned out: in the full panel of roughly 83,000, 20% have a hit.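 Single-concentration screen, 48 h exposure, 96-well plates. Endpoint: percent growth. Below 10 = active.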 Values without a mark were called inactive. Calls of active or inactive are those of the source.
Assays:
Assay in all cases: NCI-60 one-dose screen, 48 h (100 = growth as untreated, 0 = no growth, -100 = all killed)
Settings in all cases: 10 µM unless noted
[1] = test system: NCI-H23 lung
[2] = test system: NCI-H226 lung
[3] = test system: NCI-H322M lung
[4] = test system: HOP-62 NSCLC
[5] = test system: NCI-H460 lung
[6] = test system: HOP-92 NSCLC
[7] = test system: 786-0 renal
[8] = test system: COLO 205 colon
[9] = test system: DU-145 prostate
[10] = test system: K-562 leukemia
[11] = test system: MALME-3M melanoma
[12] = test system: MDA-MB-231 breast
[13] = test system: RXF 393 renal
[14] = test system: SF-268 CNS
[15] = test system: SF-295 CNS
[16] = test system: SF-539 CNS
[17] = test system: UACC-257 melanoma
[18] = test system: M14 melanoma
[19] = test system: A549/ATCC NSCLC

## Fc1ccccc1C1c2ccccc2-c2nccn21 (centres undefined)
[1]
  growth: 87%
[2]
  growth: 88.1%
[3]
  growth: 96.2%
[4]
  growth: 98.4%
[5]
  growth: 110%
[6]
  growth: 61.8%
[7]
  growth: 89.7%
[8]
  growth: 111%
[9]
  growth: 99.2%
[10]
  growth: 73.9%
[11]
  growth: 98.2%
[12]
  growth: 102%
[13]
  growth: -1.68% (active)
[14]
  growth: 109%
[15]
  growth: 89.3%
[16]
  growth: 98.9%
[17]
  growth: 96.6%
[18]
  growth: 104%

## O=C1C(=O)c2c(nc3ccc(Cl)cn23)-c2ccccc21
[1]
  growth: -45.4% (active)
[2]
  growth: -53.9% (active)
[3]
  growth: -92.1% (active)
[4]
  growth: -87.9% (active)
[5]
  growth: -100% (active)
[6]
  growth: -79.8% (active)
[7]
  growth: -100% (active)
[8]
  growth: -100% (active)
[9]
  growth: -100% (active)
[10]
  growth: -100% (active)
[11]
  growth: -81.8% (active)
[12]
  growth: -59% (active)
[13]
  growth: -100% (active)
[14]
  growth: -95.3% (active)
[15]
  growth: -80.3% (active)
[16]
  growth: -100% (active)
[17]
  growth: -93.3% (active)
[18]
  growth: -98.7% (active)

## Cn1c(N2N=C(c3ccc(Cl)cc3)CC2c2ccccc2)nc(-c2ccccc2)c(C#N)c1=O (centres undefined)
[1]
  growth: 66.3%
[2]
  growth: 74.5%
[3]
  growth: 83.5%
[4]
  growth: 83%
[5]
  growth: 58.7%
[6]
  growth: 16%
[19]
  growth: 64.8%
[7]
  growth: 84.4%
[8]
  growth: 99.4%
[9]
  growth: 89.4%
[11]
  growth: 97.6%
[12]
  growth: 58.6%
[13]
  growth: 96.4%
[14]
  growth: 57.9%
[15]
  growth: 85.4%
[16]
  growth: 103%
[18]
  growth: 90%

## O=C1C=CC(=O)N1c1ccccn1
[1]
  growth: 102%
[2]
  growth: 108%
[3]
  growth: 110%
[4]
  growth: 113%
[5]
  growth: 106%
[6]
  growth: 104%
[7]
  growth: 105%
[8]
  growth: 112%
[9]
  growth: 111%
[10]
  growth: 94.5%
[11]
  growth: 124%
[12]
  growth: 102%
[13]
  growth: 126%
[14]
  growth: 99.1%
[15]
  growth: 105%
[16]
  growth: 99.8%
[17]
  growth: 105%
[18]
  growth: 105%

## COc1c(O)cc2c(c1CC=C(C)C)OC(=O)c1c(cc(O)c(CC=C(C)C)c1O)O2
[1]
  growth: -8.77% (active)
[2]
  growth: 88.1%
[3]
  growth: 77.1%
[4]
  growth: 6.39% (active)
[5]
  growth: 9.47% (active)
[6]
  growth: 54.6%
[7]
  growth: 19.3%
[8]
  growth: 107%
[9]
  growth: 71.6%
[10]
  growth: 23.9%
[11]
  growth: 113%
[12]
  growth: 4.16% (active)
[13]
  growth: -43.5% (active)
[14]
  growth: 41%
[15]
  growth: 81%
[16]
  growth: 68.8%
[17]
  growth: 92.6%
[18]
  growth: 27.3%

## CCNCCCn1c2c(c3ccc(F)cc3c1=O)C(=O)c1cc(OC)cnc1-2
[1]
  growth: -40.4% (active)
[2]
  growth: -59.1% (active)
[3]
  growth: -3.52% (active)
[4]
  growth: -29% (active)
[5]
  growth: -27.1% (active)
[6]
  growth: -15.5% (active)
[7]
  growth: -38.4% (active)
[8]
  growth: -32% (active)
[9]
  growth: -2.92% (active)
[10]
  growth: 1.44% (active)
[11]
  growth: -68.7% (active)
[12]
  growth: 3.91% (active)
[13]
  growth: -80.8% (active)
[14]
  growth: 1.76% (active)
[15]
  growth: -21% (active)
[16]
  growth: -25.7% (active)
[17]
  growth: -20.4% (active)
[18]
  growth: -25.9% (active)

## CSc1nc(Nc2ccc(S(=O)(=O)Nc3ccon3)cc2)c(C#N)c(-c2ccc(Cl)cc2)n1
[1]
  growth: 94.2%
[2]
  growth: 95%
[3]
  growth: 98.3%
[4]
  growth: 106%
[5]
  growth: 112%
[6]
  growth: 109%
[7]
  growth: 94.7%
[8]
  growth: 108%
[9]
  growth: 106%
[10]
  growth: -0.642% (active)
[11]
  growth: 111%
[12]
  growth: 102%
[13]
  growth: 110%
[14]
  growth: 105%
[15]
  growth: 113%
[16]
  growth: 106%
[17]
  growth: 112%
[18]
  growth: 88.1%

## CSc1nc2nc3c(nc2c(=O)n1C)C(=O)c1ccccc1C3=O
[1]
  growth: -26.4% (active)
[2]
  growth: -55.6% (active)
[3]
  growth: -89.8% (active)
[4]
  growth: -97.9% (active)
[5]
  growth: -62% (active)
[6]
  growth: -40% (active)
[19]
  growth: -67.3% (active)
[7]
  growth: -50.5% (active)
[8]
  growth: -86.2% (active)
[9]
  growth: -89.7% (active)
[11]
  growth: -93% (active)
[12]
  growth: -4.27% (active)
[13]
  growth: -79.3% (active)
[14]
  growth: -17.9% (active)
[15]
  growth: -93.4% (active)
[16]
  growth: -99.8% (active)
[18]
  growth: -84.6% (active)

## O=C1CNc2cc(Cl)ccc2N1
[1]
  growth: 96.7%
[2]
  growth: 103%
[3]
  growth: 106%
[4]
  growth: 99.2%
[5]
  growth: 109%
[6]
  growth: 102%
[7]
  growth: 109%
[8]
  growth: 106%
[9]
  growth: 121%
[10]
  growth: 104%
[11]
  growth: 104%
[12]
  growth: 98.3%
[13]
  growth: 101%
[14]
  growth: 103%
[15]
  growth: 105%
[16]
  growth: 106%
[17]
  growth: 113%
[18]
  growth: 114%

## CC1C(C)N(C(=O)CCl)c2ccccc2N1C(=O)CCl (centres undefined)
[1]
  growth: -61.1% (active)
[2]
  growth: 13.7%
[3]
  growth: 3.9% (active)
[4]
  growth: -67.3% (active)
[5]
  growth: -37.3% (active)
[6]
  growth: -40.7% (active)
[19]
  growth: 38.4%
[7]
  growth: -55.1% (active)
[8]
  growth: -70.6% (active)
[9]
  growth: -94.9% (active)
[10]
  growth: -0.205% (active)
[12]
  growth: -53.8% (active)
[13]
  growth: -53.9% (active)
[14]
  growth: -77.9% (active)
[15]
  growth: -66.7% (active)
[16]
  growth: -94.8% (active)
[17]
  growth: -70.3% (active)
[18]
  growth: -81.8% (active)

## O=C(Nc1ccc(Cl)cc1)Nc1nc2ccc(OC(F)(F)F)cc2o1
[1]
  growth: 68.6%
[2]
  growth: 107%
[3]
  growth: 113%
[4]
  growth: 114%
[5]
  growth: 81.8%
[6]
  growth: 71.9%
[19]
  growth: 75.1%
[7]
  growth: 105%
[8]
  growth: 118%
[10]
  growth: 60.7%
[11]
  growth: 128%
[12]
  growth: 109%
[13]
  growth: 78.9%
[14]
  growth: 123%
[15]
  growth: 70.1%
[16]
  growth: 104%
[17]
  growth: 114%

## CCSc1nc(-c2cccs2)n2nc(-c3ccco3)cc2n1
[1]
  growth: 95%
[2]
  growth: 94.9%
[3]
  growth: 116%
[4]
  growth: 101%
[5]
  growth: 104%
[6]
  growth: 71.3%
[7]
  growth: 113%
[8]
  growth: 123%
[9]
  growth: 113%
[10]
  growth: 100%
[11]
  growth: 107%
[12]
  growth: 91.6%
[13]
  growth: 107%
[14]
  growth: 102%
[15]
  growth: 99.4%
[16]
  growth: 100%
[17]
  growth: 103%
[18]
  growth: 109%

## O=C(Nc1nc2ccc(OC(F)(F)F)cc2s1)c1ccc(F)cc1
[1]
  growth: -34.7% (active)
[2]
  growth: 20.6%
[3]
  growth: 30%
[4]
  growth: 26.1%
[5]
  growth: -13.1% (active)
[6]
  growth: -14% (active)
[19]
  growth: 14.5%
[7]
  growth: 16.2%
[8]
  growth: -17.4% (active)
[10]
  growth: 9.01% (active)
[11]
  growth: 10.9%
[12]
  growth: 27.1%
[13]
  growth: 48.5%
[14]
  growth: 8.27% (active)
[15]
  growth: 4% (active)
[16]
  growth: 21.5%
[17]
  growth: 22.3%
[18]
  growth: 37.3%

## COc1cc(C(=O)/C=C/c2cccc(Nc3ccnc4cc(Cl)ccc34)c2)cc(OC)c1OC
[1]
  growth: 11.1%
[2]
  growth: -18.7% (active)
[3]
  growth: 8.86% (active)
[4]
  growth: -76.8% (active)
[5]
  growth: 4% (active)
[6]
  growth: 16.3%
[7]
  growth: -74.1% (active)
[8]
  growth: -36.1% (active)
[9]
  growth: -0.714% (active)
[10]
  growth: -6.81% (active)
[11]
  growth: 9.8% (active)
[12]
  growth: -5.45% (active)
[13]
  growth: -71.9% (active)
[14]
  growth: -16.6% (active)
[15]
  growth: 3.06% (active)
[16]
  growth: -46.1% (active)
[17]
  growth: 30.6%
[18]
  growth: -11.6% (active)

## COc1cc(/C=C2\CN(C)CC3=C2Nc2nc(SC)[nH]c(=O)c2C3c2cc(OC)c(OC)c(OC)c2)cc(OC)c1OC (centres undefined)
[1]
  growth: 49.4%
[2]
  growth: 72.1%
[3]
  growth: 86.7%
[4]
  growth: 69.8%
[5]
  growth: 10.1%
[6]
  growth: 82.7%
[7]
  growth: 67.4%
[8]
  growth: 31.2%
[9]
  growth: 7.76% (active)
[10]
  growth: 8.74% (active)
[11]
  growth: 81.2%
[12]
  growth: 37.6%
[13]
  growth: 69.7%
[14]
  growth: 37.4%
[15]
  growth: 63.8%
[16]
  growth: 34.8%
[17]
  growth: 53.9%
[18]
  growth: 24.3%

## COc1ccc(CC(=O)Nc2nn3c(-c4cc(C(F)(F)F)cc(C(F)(F)F)c4)nnc3s2)cc1
[1]
  growth: 35.2%
[2]
  growth: 62.8%
[3]
  growth: 90.6%
[4]
  growth: 98.9%
[5]
  growth: 56.6%
[6]
  growth: 15.4%
[19]
  growth: 78.1%
[8]
  growth: 104%
[9]
  growth: 86%
[10]
  growth: 62.4%
[11]
  growth: 80.9%
[12]
  growth: 88%
[14]
  growth: 85.8%
[15]
  growth: 66.1%
[16]
  growth: 65.7%
[17]
  growth: 58.2%
[18]
  growth: 97%

## OCc1n(Cc2ccc3ccccc3c2)cc[n+]1Cc1ccc2ccccc2c1
[1]
  growth: 67.7%
[2]
  growth: 61.6%
[3]
  growth: 78.9%
[4]
  growth: 75%
[5]
  growth: 53.1%
[6]
  growth: -2.81% (active)
[7]
  growth: 80.1%
[8]
  growth: 23.1%
[9]
  growth: 84.7%
[10]
  growth: 22.7%
[11]
  growth: 38.1%
[12]
  growth: 51.4%
[13]
  growth: 57.3%
[14]
  growth: 60.7%
[15]
  growth: 79.2%
[16]
  growth: 68.3%
[17]
  growth: 18.3%
[18]
  growth: 41.7%

## COc1ccc(OC)c2c1CCC1(C2)NC(=O)NC1=O (centres undefined)
[1]
  growth: 106%
[2]
  growth: 102%
[3]
  growth: 107%
[4]
  growth: 95.2%
[5]
  growth: 107%
[6]
  growth: 69.3%
[19]
  growth: 98.9%
[7]
  growth: 113%
[8]
  growth: 98.9%
[10]
  growth: 105%
[11]
  growth: 96.5%
[12]
  growth: 98.8%
[13]
  growth: 108%
[14]
  growth: 133%
[15]
  growth: 113%
[16]
  growth: 95.1%
[18]
  growth: 105%

Reference: PubChem BioAssay (NCI)
